Source: PubChem BioAssay (NCATS)
Activity calls are given as the source filed them. How the calls were made is not given here.

The molecules below were run on HIV-1 nucleocapsid protein NCp7 (binding to TG oligonucleotide) (assay: HIV Nucleocapsid (AID 346;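 further: potency is for inhibitors that block NC binding and lower polarization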)). Conditions: HIV-1 NC / fluorescein-TGTGTGTG probe, fluorescence polarization.
How it was run: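 10 nM TG4xF probe with 100 nM nucleocapsid protein in high-salt Hepes pH 7.5 (250mM NaCl) containing 1uM ZnCl2 and reducing agents. Compound inhibition of binding was read as fluorescein polarization after 1 hr at room temperature.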
Potency means the concentration at half of the fitted maximal effect.

| Structure (SMILES) | Potency |
| --- | --- |
| COc1ccc(CNc2ncncc2-c2ccccc2Cl)c(OC)c1 | > 20 µM (inactive) |
| Cc1cnc(CNc2ncnc3ccc(-c4ccccc4CN(C)C)cc23)cn1 | > 20 µM (inactive) |
| N#CCCn1c(=O)c(-c2ccccc2)nc2cnc(N3CCOCC3)nc21 | > 20 µM (inactive) |
| O=C(c1ccco1)N1CCC2(CC1)CN(C(c1ccccc1)c1ccccc1)C2 | > 20 µM (inactive) |
| Cc1ccccc1-c1nc(-n2ccnc2)c2ccccc2n1 | > 20 µM (inactive) |
| CN(C)c1ccc(-c2ccc3ncnc(NC4CC4)c3c2)cc1 | > 20 µM (inactive) |
| CN(C)c1ncc2nc(-c3ccc(F)cc3)c(=O)n(C)c2n1 | > 20 µM (inactive) |
| O=C(c1csnn1)N1CCC2(CCCN(c3ccccc3)C2)CC1 | > 20 µM (inactive) |
| CC(=O)NCCNc1ncnc2ccc(-c3ccccc3Cl)cc12 | > 20 µM (inactive) |
| c1cncc(-c2nc(NCc3cccs3)c3ccccc3n2)c1 | > 20 µM (inactive) |
| CN(C)c1ccc(-c2cc(NCc3ccccc3)ncn2)cc1 | > 20 µM (inactive) |
| COCC(=O)N1CCC2(CCCN(C(=O)Nc3cccc(C#N)c3)C2)CC1 | > 20 µM (inactive) |
| CN1CCN(c2ncnc3ccc(-c4cccnc4)cc23)CC1 | > 20 µM (inactive) |
| CC(C)NC(=O)N1CC[C@@]2(CCCN(C(=O)c3cc(C(F)(F)F)cc(C(F)(F)F)c3)C2)C1 | > 20 µM (inactive) |
| O=C(c1cnccn1)N1CCC2(CCCN(C(c3ccccc3)c3ccccc3)C2)CC1 | > 20 µM (inactive) |
